# PubChem BioAssay AID1159580 (chemical genetic matrix, 2015)
# “And” between values parts separate entries of the source, which are not always exact repeats. Equal values may be shown once. About 2,000 (36%) of roughly 5,500 compounds were called active. Not shown: some 18% with an inconclusive outcome. Cut-off read from the data, not from the text of the source: active = normalized growth mostly below about 0.91 (no sharp cut-off); inconclusive = no clear call, values can overlap the other calls; inactive = mostly above about 0.92. The list shows a part of the results.
# Assay: chemical genetic growth profiling, strain panel (AID 1159580);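 note: tested at 20 µM; growth read once vehicle control cultures reached saturation at 30 °C; 1 = growth at the plate median or of vehicle wells; lower values mean less growth of the strain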
# Details: S. cerevisiae deletion strains, growth OD
compound,measurement,setting,value
COc1c2ccccc2nc2occc12,normalized growth,"locus YAL013W, strain DEP1, stronger effect = lower value",0.918 (inactive)
same,normalized growth,"locus YAL021C, strain ccr4, stronger effect = lower value",0.943 (inactive)
same,normalized growth,"locus YAL026C, strain drs2, stronger effect = lower value",0.914 (inactive)
same,normalized growth,"locus YAL030W, strain snc1, stronger effect = lower value",0.971 (inactive)
same,normalized growth,"locus YBL061C, strain skt5, stronger effect = lower value",0.956 (inactive)
same,normalized growth,"locus YBR009C, strain hhf1, stronger effect = lower value",0.867 (active)
same,normalized growth,"locus YBR021W, strain FUR4, stronger effect = lower value",0.993 (inactive)
same,normalized growth,"locus YBR023C, strain chs3, stronger effect = lower value",0.926 (inactive)
same,normalized growth,"locus YBR171W, strain sec66, stronger effect = lower value",0.942 (inactive)
same,normalized growth,"locus YBR229C, strain ROT2, stronger effect = lower value",1 (inactive)
same,normalized growth,"locus YBR231C, strain swc5, stronger effect = lower value",0.969 (inactive)
same,normalized growth,"locus YBR279W, strain paf1, stronger effect = lower value",0.949 (inactive)
same,normalized growth,"locus YCL011C, strain gbp2, stronger effect = lower value",0.913 (inactive)
same,normalized growth,"locus YCL016C, strain dcc1, stronger effect = lower value",0.9 (active)
same,normalized growth,"locus YCL029C, strain bik1, stronger effect = lower value",0.953 (inactive)
same,normalized growth,"locus YCL069W, strain vba3, stronger effect = lower value",0.882 (active)
same,normalized growth,"locus YCR088W, strain abp1, stronger effect = lower value",0.991 (inactive)
same,normalized growth,"locus YDL005C, strain med2, stronger effect = lower value",0.972 (inactive)
same,normalized growth,"locus YDL035C, strain GPR1, stronger effect = lower value",0.929 (inactive)
same,normalized growth,"locus YDL040C, strain nat1, stronger effect = lower value",0.982 (inactive)
same,normalized growth,"locus YDL074C, strain BRE1, stronger effect = lower value",0.867 (inactive)
same,normalized growth,"locus YDL101C, strain DUN1, stronger effect = lower value",0.934 (inactive)
same,normalized growth,"locus YDL185W, strain tfp1, stronger effect = lower value",0.99 (inactive)
same,normalized growth,"locus YDL192W, strain arf1, stronger effect = lower value",0.89 (active)
same,normalized growth,"locus YDR001C, strain nth1, stronger effect = lower value",0.966 (inactive)
same,normalized growth,"locus YDR069C, strain doa4, stronger effect = lower value",0.942 (inactive)
same,normalized growth,"locus YDR101C, strain arx1, stronger effect = lower value",0.876 (active)
same,normalized growth,"locus YDR137W, strain rgp1, stronger effect = lower value",0.93 (inactive)
same,normalized growth,"locus YDR159W, strain sac3, stronger effect = lower value",0.931 (inactive)
same,normalized growth,"locus YDR162C, strain NBP2, stronger effect = lower value",0.926 (inactive)
same,normalized growth,"locus YDR195W, strain ref2",1.32 [resistant] (active)
same,normalized growth,"locus YDR297W, strain sur2, stronger effect = lower value",0.97 (inactive)
same,normalized growth,"locus YDR318W, strain mcm21, stronger effect = lower value",0.928 (inactive)
same,normalized growth,"locus YDR334W, strain swr1, stronger effect = lower value",0.945 (inactive)
same,normalized growth,"locus YDR335W, strain msn5, stronger effect = lower value",0.938 (inactive)
same,normalized growth,"locus YDR388W, stronger effect = lower value",0.993 (inactive)
same,normalized growth,"locus YDR392W, strain spt3, stronger effect = lower value",0.767 (inactive)
same,normalized growth,"locus YDR502C, strain sam2, stronger effect = lower value",0.918 (active)
same,normalized growth,"locus YEL003W, strain gim4, stronger effect = lower value",0.941 (inactive)
same,normalized growth,"locus YEL037C, strain rad23, stronger effect = lower value",0.954 (inactive)
same,normalized growth,"locus YEL061C, strain CIN8 (second series), stronger effect = lower value",0.976 (inactive)
same,normalized growth,"locus YEL061C, strain CIN8, stronger effect = lower value",0.993 (inactive)
same,normalized growth,"locus YER015W, strain faa2, stronger effect = lower value",0.923 (active)
same,normalized growth,"locus YER016W, strain bim1, stronger effect = lower value",0.981 (inactive)
same,normalized growth,"locus YER110C, stronger effect = lower value",0.937 (inactive)
same,normalized growth,"locus YER111C, strain swi4, stronger effect = lower value",0.981 (inactive)
same,normalized growth,"locus YER155C, strain BEM2 (second series), stronger effect = lower value",0.648 (active)
same,normalized growth,"locus YER155C, strain BEM2, stronger effect = lower value",1.02 (inactive)
same,normalized growth,"locus YER167W, strain BCK2, stronger effect = lower value",0.941 (inactive)
same,normalized growth,"locus YFR010W, strain ubp6, stronger effect = lower value",0.919 (inactive)
same,normalized growth,"locus YGL078C, strain dbp3, stronger effect = lower value",0.944 (inactive)
same,normalized growth,"locus YGL086W, strain mad1, stronger effect = lower value",0.907 (active)
same,normalized growth,"locus YGL167C, strain pmr1, stronger effect = lower value",0.949 (inactive)
same,normalized growth,"locus YGL173C, strain kem1, stronger effect = lower value",0.941 (inactive)
same,normalized growth,"locus YGL227W, strain vid30, stronger effect = lower value",0.989 (inactive)
same,normalized growth,"locus YGL240W, strain doc1, stronger effect = lower value",0.791 (active)
same,normalized growth,"locus YGL248W, strain PDE1, stronger effect = lower value",0.929 (inactive)
same,normalized growth,"locus YGL253W, strain hxk2, stronger effect = lower value",0.946 (inactive)
same,normalized growth,"locus YGR135W, strain pre9, stronger effect = lower value",0.888 (active)
same,normalized growth,"locus YGR252W, strain gcn5, stronger effect = lower value",0.728 (active)
same,normalized growth,"locus YHR013C, strain ard1, stronger effect = lower value",0.967 (inactive)
same,normalized growth,"locus YHR027C, strain rpn1, stronger effect = lower value",0.932 (inactive)
same,normalized growth,"locus YHR030C, strain SLT2, stronger effect = lower value",1 (inactive) and 0.88 (inactive)
same,normalized growth,"locus YHR079C, strain IRE1 (second series), stronger effect = lower value",0.994 (inactive)
same,normalized growth,"locus YHR079C, strain IRE1, stronger effect = lower value",0.868 (inactive)
same,normalized growth,"locus YHR094C, strain hxt1, stronger effect = lower value",1.01 (inactive)
same,normalized growth,"locus YHR129C, strain ARP1, stronger effect = lower value",0.967 (inactive)
same,normalized growth,"locus YHR142W, strain chs7, stronger effect = lower value",0.842 (active)
same,normalized growth,"locus YHR200W, strain rpn10, stronger effect = lower value",0.882 (active)
same,normalized growth,"locus YIL066C, strain RNR3, stronger effect = lower value",0.91 (inactive)
same,normalized growth,"locus YIL073C, strain SPO22, stronger effect = lower value",0.939 (inactive)
same,normalized growth,"locus YIL125W, strain kgd1, stronger effect = lower value",0.981 (inactive)
same,normalized growth,"locus YIR030C, strain dcg1, stronger effect = lower value",0.992 (inactive)
same,normalized growth,"locus YJL092W, strain hpr5, stronger effect = lower value",0.954 (inactive)
same,normalized growth,"locus YJL095W, strain BCK1 (second series), stronger effect = lower value",0.968 (inactive)
same,normalized growth,"locus YJL095W, strain BCK1, stronger effect = lower value",0.873 (inactive) and 0.874 (active)
same,normalized growth,"locus YJL115W, strain asf1, stronger effect = lower value",0.947 (inactive)
same,normalized growth,"locus YJL129C, strain trk1, stronger effect = lower value",1.02 (inactive)
same,normalized growth,"locus YJL134W, strain LCB3, stronger effect = lower value",1.01 (inactive)
same,normalized growth,"locus YJL154C, strain vps35, stronger effect = lower value",0.979 (inactive)
same,normalized growth,"locus YJL164C, strain tpk1, stronger effect = lower value",0.907 (active)
same,normalized growth,"locus YJL166W, strain qcr8, stronger effect = lower value",0.901 (active)
same,normalized growth,"locus YJL168C, strain set2, stronger effect = lower value",0.991 (inactive)
same,normalized growth,"locus YJL187C, strain SWE1 (second series), stronger effect = lower value",0.927 (inactive)
same,normalized growth,"locus YJL187C, strain SWE1, stronger effect = lower value",0.968 (inactive)
